# This excerpt belongs to a sample that is enriched for the strongest signals.
# B1: PX14343C-bfa-541-26-541 (Bacteroides fragilis) (protein)
# chain: KAPLDEIADDSFWSDETLVKYYVNDLYSEISVDGLQLQENRSDNSVSAQRDKYRASWFKFNYDMVSASDPQDDDVWEDYYVKVRKCNRFFERIGTSTIEESEKSRLTGEVHFLRAMFYFEMVKRYGGVILLDKVLTMEDNWEIPRSSEKECYDFILEDLKKATEMLPASYGSREKGRATKGAAYALKSRVELYDKRYEDVIKSCAEVYKLGYELVDGTTPEKYRSIWWTTNKDNKEIIFDVQYKSPDVYNNMMVCNMVTYINDKYGDRGWGGLGPTQELIDAFEMADGTPATQYSQAPADQVFDINTCGIYEGREPRFYANIVFHGSQIFFNADKGAVTVDRYLMDTPDKGDGSLTGYNVWKWIDYDNYNYPYAGAGSPDFSTNWIILRYAEIYLNDAEARLETGDVEGARKAVNMIRQRVGLPDLTESDPEKLRELIRKERRIEFAFEEQRFYDVRRWKIGPETQTTLHGVRFVSPTEFKVTKTDIRTWNDRLYLTPVPHDEIVRSSVLKQNLGY
# Key:
# Test in all cases: glycan array binding signal (z-score within array); higher = stronger binding
# Conditions in all cases: glycan notation: IUPAC condensed, linker removed
# [1] = biological target: Fuc(a1-2)Gal(b1-3)GalNAc(b1-4)[Neu5Ac(a2-3)]Gal(b1-4)Glc
# Summary of the method: (§1)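 Negative Z-scores can be read as non-binding. The Z-score is calculated within each array and then averaged across arrays of one protein sequence at different concentrations or buffers and across linkers. Arrays, 3228 in all, were curated from the Consortium for Functional Glycomics database and kept only where the protein sequence was available.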
# Fuc(a1-2)Gal(b1-3)GlcNAc = biological target: Fuc(a1-2)Gal(b1-3)GlcNAc
# Summary of the method: as §1
# [2] = biological target: Fuc(a1-2)Gal(b1-3)GlcNAc(b1-3)Gal(b1-4)Glc
# Summary of the method: as §1
# [3] = biological target: Fuc(a1-2)Gal(b1-3)[Fuc(a1-4)]GlcNAc(b1-2)Man(a1-3)[Fuc(a1-2)Gal(b1-3)[Fuc(a1-4)]GlcNAc(b1-2)Man(a1-6)]Man(b1-4)GlcNAc(b1-4)[Fuc(a1-6)]GlcNAc(b1-4)[Fuc(a1-6)]GlcNAc
# Summary of the method: as §1
# Fuc(a1-2)Gal(b1-4)GlcNAc = biological target: Fuc(a1-2)Gal(b1-4)GlcNAc
# Summary of the method: as §1
# [4] = biological target: Fuc(a1-2)Gal(b1-4)GlcNAc6S
# Summary of the method: as §1
# [5] = biological target: Fuc(a1-2)Gal(b1-4)[Fuc(a1-3)]GlcNAc(b1-3)Gal(b1-4)[Fuc(a1-3)]GlcNAc(b1-3)Gal(b1-4)[Fuc(a1-3)]GlcNAc
# Summary of the method: as §1
# Fuc(a1-2)Gal6S(b1-4)Glc = biological target: Fuc(a1-2)Gal6S(b1-4)Glc
# Summary of the method: as §1
# [6] = biological target: Fuc(a1-2)[Gal(a1-3)]Gal(b1-4)GlcNAc
# Summary of the method: as §1
# [7] = biological target: Fuc(a1-2)[Gal(a1-3)]Gal(b1-4)GlcNAc(b1-2)Man
# Summary of the method: as §1
# [8] = biological target: Fuc(a1-2)[Gal(a1-3)]Gal(b1-4)[Fuc(a1-3)]Glc
# Summary of the method: as §1
# [9] = biological target: Fuc(a1-2)[GalNAc(a1-3)]Gal(b1-3)GlcNAc(b1-6)GalNAc
# Summary of the method: as §1
# [10] = biological target: Fuc(a1-2)[GalNAc(a1-3)]Gal(b1-4)GlcNAc(b1-3)GalNAc
# Summary of the method: as §1
# [11] = biological target: Fuc(a1-3)[Gal3S(b1-4)]GlcNAc6S
# Summary of the method: as §1
# [12] = biological target: Fuc(a1-3)[GalNAc(b1-4)]GlcNAc
# Summary of the method: as §1
# Fuc(a1-4)GlcNAc = biological target: Fuc(a1-4)GlcNAc
# Summary of the method: as §1
# Gal(a1-3)Gal(b1-4)Glc = biological target: Gal(a1-3)Gal(b1-4)Glc
# Summary of the method: as §1
# Gal(a1-3)Gal(b1-4)GlcNAc = biological target: Gal(a1-3)Gal(b1-4)GlcNAc
# Summary of the method: as §1
# [13] = biological target: Gal(a1-3)Gal(b1-4)GlcNAc(b1-2)Man
# Summary of the method: as §1
# [14] = biological target: Gal(a1-3)Gal(b1-4)GlcNAc(b1-2)Man(a1-3)[Gal(a1-3)Gal(b1-4)GlcNAc(b1-2)Man(a1-6)]Man(b1-4)GlcNAc(b1-4)GlcNAc
# Summary of the method: as §1
# [15] = biological target: Gal(b1-3)GalNAc(b1-3)Gal(a1-4)Gal(b1-4)Glc
# Summary of the method: as §1
# [16] = biological target: Gal(b1-3)GalNAc(b1-4)Gal(b1-4)Glc
# Summary of the method: as §1
# [17] = biological target: Gal(b1-3)GlcNAc(b1-2)Man(a1-3)[Gal(b1-3)GlcNAc(b1-2)Man(a1-6)]Man(b1-4)GlcNAc(b1-4)GlcNAc
# Summary of the method: as §1
# [18] = biological target: Gal(b1-3)GlcNAc(b1-3)GalNAc
# Summary of the method: as §1
# [19] = biological target: Gal(b1-3)[Fuc(a1-4)]GlcNAc(b1-2)Man
# Summary of the method: as §1
# [20] = biological target: Gal(b1-4)GlcNAc(a1-6)Gal(b1-4)GlcNAc
# Summary of the method: as §1
# [21] = biological target: Gal(b1-4)GlcNAc(b1-2)Man(a1-3)Man(b1-4)GlcNAc(b1-4)GlcNAc
# Summary of the method: as §1
binder,measurement,setting,value
B1,glycan array binding signal (z-score),[1],1.52
same,glycan array binding signal (z-score),Fuc(a1-2)Gal(b1-3)GlcNAc,0.399
same,glycan array binding signal (z-score),[2],-0.05
same,glycan array binding signal (z-score),[3],0.403
same,glycan array binding signal (z-score),Fuc(a1-2)Gal(b1-4)GlcNAc,-0.892
same,glycan array binding signal (z-score),[4],-0.542
same,glycan array binding signal (z-score),[5],-0.071
same,glycan array binding signal (z-score),Fuc(a1-2)Gal6S(b1-4)Glc,3.12
same,glycan array binding signal (z-score),[6],-0.674
same,glycan array binding signal (z-score),[7],-0.447
same,glycan array binding signal (z-score),[8],-0.83
same,glycan array binding signal (z-score),[9],0.051
same,glycan array binding signal (z-score),[10],0.855
same,glycan array binding signal (z-score),[11],-0.963
same,glycan array binding signal (z-score),[12],0.848
same,glycan array binding signal (z-score),Fuc(a1-4)GlcNAc,-0.619
same,glycan array binding signal (z-score),Gal(a1-3)Gal(b1-4)Glc,-0.559
same,glycan array binding signal (z-score),Gal(a1-3)Gal(b1-4)GlcNAc,7.53
same,glycan array binding signal (z-score),[13],-1.04
same,glycan array binding signal (z-score),[14],2.85
same,glycan array binding signal (z-score),[15],-0.233
same,glycan array binding signal (z-score),[16],-0.284
same,glycan array binding signal (z-score),[17],2.98
same,glycan array binding signal (z-score),[18],0.08
same,glycan array binding signal (z-score),[19],-0.63
same,glycan array binding signal (z-score),[20],8.35
same,glycan array binding signal (z-score),[21],0.345

# Source: the supplement of paper PMC8728848
